# Screening data (PubChem BioAssay)
# An excerpt weighted towards active compounds, which were near 4.9% of everything screened.
# SKKanGAS inh: S. pyogenes SKKanGAS growth inhibitors in kanamycin, primary screen, streptokinase expression inhibitor project, SKKanGAS strain, BacTiter-Glo luminescence; 6 h; inhibition, % at 7.5 µM; 1.3% of 300,000 active; AID 1662, 2009;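 active means mean replicate score, as percent of positive control median, at least 50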;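 further: strain carries kanamycin resistance gene driven by streptokinase promoter and grows in 40 µg/ml kanamycin; loss of luminescence reflects streptokinase promoter inhibition or plain growth inhibition; 0% = median of DMSO wells and 100% = positive control at its reference dose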
# NALP1 yeast inh: NALP1 inflammasome inhibitors in reconstituted yeast, colorimetric, S. cerevisiae, triplicate retest. S. cerevisiae NALP1/ASC/caspase-1 growth, X-gal OD620, 72 h. inhibition, % at 10 µM. 0.61% of 280,000 active. AID 2071, 2009; in the data active means inhibition mostly above about 24%, no sharp cut-off; inactive means mostly below about 32%
# NALP3 yeast inh: NALP3 inflammasome inhibitors in reconstituted yeast, primary screen, luminescence, uHTS. AID 2825, 2010. 0.39% of 330,000 active. inhibition, % at 10 µM. Yeast reconstituted NLRP3/ASC/caspase-1, beta-gal luminescence, 24 h;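 active means inhibition of 50% or more; inactive means inhibition below 50%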;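 further: plate controls were induced DMSO wells for no effect and uninduced yeast grown without galactose for full effect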
# TIM10 inh: growth inhibitors of isogenic TIM10 control yeast, primary screen, counter-screen for tim10-1 yeast inhibitor project, luminescence, uHTS; S. cerevisiae TIM10 strain growth, BacTiter-Glo luminescence, 24 h; inhibition, % at 10 µM; 1.4% of 330,000 active; AID 463195, 2010;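 active means inhibition of 40% or more at the single tested concentration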;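 further: wild-type TIM10 isogenic control strain grown at permissive 25 °C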
# tim10-1 inh: growth inhibitors of tim10-1 mutant yeast, primary screen, luminescence, uHTS; S. cerevisiae tim10-1 ts strain growth, BacTiter-Glo, 24 h; inhibition, % at 20 µM; 2.2% of 330,000 active; AID 463190, 2010;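 active means inhibition of at least 40%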;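 further: mutant grown at 25 °C; 0% = DMSO wells with yeast and 100% = wells holding no yeast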
# tim23-1 inh: growth inhibitors of tim23-1 mutant yeast, primary screen, luminescence, uHTS; S. cerevisiae tim23-1 growth, BacTiter-Glo luminescence, 24 h; inhibition, % at 20 µM; 1.3% of 330,000 active; AID 463212, 2010;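 active means growth inhibition of the mutant yeast at or above 50%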;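 further: temperature-sensitive mutant grown at 25 °C; plate controls were DMSO-treated mutant yeast for no effect and medium wells lacking yeast for full effect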
# tim10 confirm: growth inhibitors of wild-type TIM10 yeast, confirmation, counter-screen for tim10-1 synthetic lethality project, single concentration, luminescence, S. cerevisiae; shares compounds with TIM10 inh; S. cerevisiae tim10 strain growth, BacTiter-Glo luminescence, 24 h; inhibition, % at 10 µM; 63% of 4,600 active;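 active means inhibition of yeast growth at or above a set limit in either of two replicates at 10 µM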;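 further: this counterscreen used the strain with wild-type TIM10; 0% = yeast with DMSO and 100% = medium wells lacking yeast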
# The depositor's hits bear a star; . = no result given.
SMILES,SKKanGAS inh,NALP1 yeast inh,NALP3 yeast inh,TIM10 inh,tim10-1 inh,tim23-1 inh,tim10 confirm
Cc1ccccc1N1CCN(C(=O)c2ccc(Oc3ccc(C(F)(F)F)cn3)cc2)CC1,6,44,-4,47*,38,38,43*
CN(CC(=O)Nc1ccc(F)cc1)C(=O)CNC(=O)C1CCCCC1,.,.,15,5,7,-1,.
O=C(Nc1ccc(Cl)c(Cl)c1)Nc1ccccc1NS(=O)(=O)c1cccs1,24,31,5,47*,20,-142,25
CCOC(=O)Cc1csc(NC(=S)NC(=O)c2ccccc2Br)n1,10,22,-4,42*,34,36,-7
COc1ccc(S(=O)(=O)N2CCN(CCOc3ccccc3Cl)CC2)cc1OC,.,.,31,97*,15,24,9
Cc1cccc(NC(=S)N/N=C(\c2ccccc2)C(C)C)c1,69*,-2,16,54*,39,40,40*
CC1CCCN(CCCNC(=O)C2CCN(S(=O)(=O)N3CCC4(CC3)OCCO4)CC2)C1 (configuration not stated),1,-5,13,-2,-8,0,.
C=CCOc1cccc(CNCc2ccncc2)c1,-1,-2,-3,1,-12,-10,.
Cn1c(=O)c2c(nc(SCc3ccccc3)n2Cc2ccc(Cl)cc2)n(C)c1=O,80*,-17,8,43*,25,12,26
Cc1cc(C)n(CC(=O)N2c3ccccc3Sc3ccc(C(F)(F)F)cc32)n1,-13,26,-11,42*,39,40,27
COc1ccc(C(CNC(=O)CNC(=O)c2ccc(F)cc2)N2CCCC2)cc1 (configuration not stated),.,.,20,4,-21,7,.
CCn1cc(C(=O)NCCCOC(C)C)c(=O)c2cc(S(=O)(=O)N3CCC(C)CC3)ccc21,-1,14,10,12,5,-8,.
COc1cc(OC)cc(C(=O)Nc2ccc(-n3cnnn3)c(C)c2)c1,9,4,-9,6,7,5,.
C[C@@H]1COC(=O)[C@@H](CC(=O)OC(C)(C)C)C/C=C\C[C@H](CC(=O)NCCO)C(=O)N1,.,.,-1,8,-7,-6,.
O=C(CC1SC(N2CCCCC2)=NC1=O)Nc1cccc(C(=O)NCc2ccc(F)cc2)c1 (configuration not stated),.,.,-2,-4,-22,-16,.
O=C(COc1ccc(Br)cc1Br)NC(=O)NC1CCCC1,-9,19,40,21,10,45,.
CSc1cccc(NC(=O)COC(=O)C2CCN(S(=O)(=O)c3ccccc3)CC2)c1,.,.,22,-4,12,33,.
CC(C)(C)c1ccc(-n2ncc3c2CCCC3NC(=O)CCN2CCCC2=O)cc1 (configuration not stated),-3,-3,2,-5,-9,10,.
O=C(/C=C/c1ccc(Cl)cc1)NC(=S)Nc1ccccc1C(=O)O,-4,.,14,43*,34,41,32*
Cc1ccc(-n2nnnc2SCC(=O)c2cc(C)n(-c3cc(C)on3)c2C)cc1,-16,-3,22,43*,-8,-7,3
O=C(CN1CCN(S(=O)(=O)c2ccccc2)CC1)Nc1cccc(C(F)(F)F)c1,-6,6,14,41*,31,8,8
COc1ccc(C)cc1NC(=O)NNC(=O)C(C)Oc1ccc(F)cc1Cl (configuration not stated),0,7,-4,15,23,12,.
COc1ccc(/C=C2\SC(=O)N(CCNC(=O)Cc3coc4cc(OC)ccc34)C2=O)cc1,-4,21,-13,-5,19,1,.
O=C(Oc1ccc(=O)n(-c2ccccc2)n1)c1ccc(F)cc1,17,-25,10,21,10,12,.
CC(C)CNc1nnnc2c1sc1nc(N3CCOCC3)c3c(c12)CC(C)(C)SC3,23,4,8,40*,37,4,21
SMILES,SKKanGAS inh,NALP1 yeast inh,NALP3 yeast inh,TIM10 inh,tim10-1 inh,tim23-1 inh,tim10 confirm
CC(C)CCn1c(N2CCN(c3cccc(Cl)c3)CC2)nc2c1c(=O)[nH]c(=O)n2C,45,8,2,41*,27,21,-8
COc1ccc(N2CC(C(=O)OCC(=O)Nc3cccc(C)c3C)CC2=O)cc1 (configuration not stated),-6,7,6,14,0,7,.
O=C(/C=C/c1ccccc1Cl)NCCc1ccccc1,-3,3,45,49*,3,39,46*
COc1cc2c(C(=O)N3CCN(c4ccccc4C)CC3)c(C)oc2cc1Br,51*,-18,18,52*,37,21,35*
CCOC(=O)c1c(C)[nH]c(C(=O)N/N=C/c2ccc(Br)cc2)c1C,10,32,13,50*,26,39,46*
Cc1c(CCC(=O)O)c(=O)oc2cc3occ(-c4ccc(F)cc4)c3cc12,11,6,-16,4,15,8,.
COc1cc(C(C)=O)ccc1OCCCOc1cccc2cccnc12,-6,-3,10,0,6,37,.
CCN(CC)c1ccc(/C=C/c2cc(-c3ccccc3)c3ccccc3n2)cc1,9,-13,.,.,.,.,.
O=[N+]([O-])c1cccc(-c2cc(-c3cc(Br)ccc3O)[nH]n2)c1,37,6,11,47*,31,36,43*
Cc1cc(-c2nnc(SCC(=O)Nc3ccccc3)n2C)no1,-2,-6,7,54*,3,8,-4
COc1ccc(C2CC(=O)C(C=NCC(C)C)=C(O)C2)cc1 (configuration not stated),-4,19,26,97*,-9,8,1
O=C(C1CC1)N1CCc2cc(Br)cc(S(=O)(=O)N3CCCCCC3)c21,-1,35,1,47*,-2,-33,-66
Oc1nc(Nc2cccc(Cl)c2)sc1/C=C1\C=Nc2ccccc21,113*,42,35,44*,18,35,-16
COC(=O)c1cc(S(=O)(=O)Nc2cccc(C)c2C)cn1C,0,18,-5,84*,2,2,3
O=C(NCC(=O)N1CCN(Cc2ccc3c(c2)OCO3)CC1)c1ccccc1F,.,.,20,97*,-14,11,-11
C[C@@]12CCC=C[C@H]1[C@H](c1ccoc1)N(Cc1ccccc1)C2=O,-2,-5,4,11,29,32,.
Nc1ccc(C(=O)O)cc1[N+](=O)[O-],-5,-14,-3,7,3,-2,.
Cc1csc(=O)n1CCC(=O)OCc1nnc(-c2ccc(Cl)cc2)o1,.,.,21,-7,1,24,.
